Screening results (PubChem BioAssay)
HT1080-NT tox = kills 2HG-producing HT-1080-NT fibrosarcoma cells; HT-1080-NT fibrosarcoma viability, CellTiter-Glo ATP luminescence, 48 h; Potency, µM (titrated, usually from 46.1 µM), for the others: at the highest dose activity, negative = less viability, most hits filed as cytotoxic; actives 1.6% (n = 360,000);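 also: NT is the 2HG producing partner of a matched IDH1 knockdown line; potency is read from the fitted curve at half-maximal effect; 0% = DMSO-treated cells and -100% = media-only wells without cells; nearly all actives have a fitted effect of over 55% in size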
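HT-1080-NT fibrosarcoma cells (2HG-overproducing), 750 cells/well in RPMI with 5% FBS, dosed after 2 h and incubated 48 h at 37C. CellTiter-Glo luminescence normalized to DMSO and no-cell wells; concentration-response curves fitted and classed.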
TDP1 cell CPT = DT40-hTDP1 cell growth loss with CPT; chicken DT40 Tdp1-/-;hTDP1 cells + 20 nM CPT, ATP luminescence, 48 h; Potency, µM (doses to about 46.2 µM), for the others: top-dose activity change, negative = growth inhibition, most hits filed as inhibitors; actives 12% (n = 420,000); AID 686979; also: potency is read from the fitted curve at half-maximal effect; nearly all actives have a fitted effect of over 55% in size
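Chicken DT40 Tdp1-/- cells complemented with human TDP1, 400 cells/well, exposed to compounds plus 20 nM camptothecin for at least 48 h at 37 C; viability read as ATP content by CellTiter-Glo luminescence.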
TDP1 cell noCPT = qHTS for Inhibitors of human tyrosyl-DNA phosphodiesterase 1 (TDP1): qHTS in cells in absence of CPT; DT40 Tdp1-/- hTDP1 cells, no CPT, ATP luminescence, 48 h; Potency, µM (highest dose often 46.2 µM), inactives show at the highest dose activity change, negative = growth inhibition, usual class: inhibitors; actives 15% (n = 420,000); AID 686978, 2013; also: potency is read from the fitted curve at half-maximal effect; nearly all actives have a fitted effect of over 55% in size
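Stably hTDP1-transfected Tdp1-null chicken DT40 cells were treated with library compounds minus camptothecin and grown for at least 48 hr at 37 °C, after which cellular ATP was quantified by luminescence.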
HT1080 IDH1KD tx = kills HT-1080 cells with IDH1 knockdown | HT-1080 IDH1 knockdown viability, ATP luminescence, 48 h | Potency, µM (titrated, usually from 46.1 µM), inactives show top-dose activity, negative = toxicity, hits mostly cytotoxic | actives 2% (n = 360,000);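 also: potency is read from the fitted curve at half-maximal effect; 0% = DMSO wells and -100% = cell-free medium wells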
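HT-1080-IDH1KD cells (IDH1 knocked down), 750/well in RPMI with 5% FBS, treated with compound 48 h at 37 degrees C. Viability by CellTiter-Glo luminescence, normalised to DMSO and no-cell wells; concentration-response curves classed.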
IL-1B inflam inh = inflammasome signaling inhibition, IL-1 beta readout | THP-1 LPS/ATP IL-1B secretion, AlphaLISA, 16 h; hits give low values | activity change, % at 57.5 µM | actives 4.7% (n = 360,000) | AID 743279; in the data active = activity change below about -50%; inconclusive = mostly about -30% to -49%
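THP-1 cells pretreated 1 hr with compounds (up to 57.5 uM final), then stimulated with LPS (250 ng/mL final) plus ATP (1.25 mM final); secreted IL-1B measured by AlphaLISA after 16 hr, decreased signal indicating inhibition.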
Starred values were filed as active, the others as inactive; ? = inconclusive; / = no result given; [ ] = dose if it differs, or a comment. In the library only some 19% were active in any assay of this set; here they are far more common. Unless noted, calls follow the shape of the dose curve; as a rule, active = well fitted curve in the direction sought with a large enough effect; inconclusive = small, poorly fitted or top-dose-only effect, or another doubt; inactive = no such curve, though single readings can be large; an effect the other way counts as inactive or inconclusive. Unless noted, % is scaled to controls: 0 for no effect and ±100 for the full control effect.

SMILES	HT1080-NT tox	TDP1 cell CPT	TDP1 cell noCPT	HT1080 IDH1KD tx	IL-1B inflam inh
Cc1cccc(OC(C)C(=O)N2CCN(Cc3ccc4c(c3)OCO4)CC2)c1 (stereo unspecified)	-2%	?	?	-1%	0
CCn1c(SCC(=O)Nc2nccs2)nnc1-c1ccc(S(=O)(=O)N2CCCCCC2)cc1	-19%	16µM*	18µM*	-9%	0
C#CCNC(=O)C[C@@H]1C[C@@]2(C(=O)OC)CC(C)(C)CC=C2N(CCCCCCCC)C1=O	?	?	16µM*	?	-15
CCC1CN(C(=O)NCc2ccc(C)cc2)c2cc(Cl)ccc2O1 (stereo unspecified)	-6%	21µM*	23µM*	0%	-26
O=c1nc(N/N=C/c2c[nH]c3ccccc23)cn[nH]1	25%	0%	?	22%	12
CCOC(=O)[C@]12CCCC=C1N(Cc1ccccc1)C(=O)[C@H](CC(=O)NCc1ccc(C)o1)C2	-1%	?	?	2%	-24
CCOC(=O)N1CCN(S(=O)(=O)c2ccc(C(=O)Nc3sc4c(c3C(N)=O)CCN(CC)C4)cc2)CC1	?	?	21µM*	?	-68*
CC(C)(C)c1ccc(/C=N/NC(=O)C2CCCC2)cc1	-8%	21µM*	13µM*	-23%	-9
Cc1cc(N2CCN(C(C(=O)NC3CCCC3)c3ccco3)CC2)c2ccccc2n1 (stereo unspecified)	-6%	21µM*	23µM*	-1%	-14
Cn1c(=O)[nH]c(=O)c2c1nc(N1CCNCC1)n2Cc1ccccc1Cl	0%	-4%	-23%	-8%	5
CCOC(=O)c1ccc(NC(=O)c2cc3c(s2)CCC3)cc1	12%	8%	?	9%	17
Oc1c(Br)cc(Br)cc1C=Nc1ccc2c(c1)OCCO2	-15%	-11%	?	-13%	26
CCn1cc(C(=O)NCCc2ccccc2)c(=O)c2cc(S(=O)(=O)N3CCc4ccccc4C3)ccc21	/	?	21µM*	/	/
O=C(Nc1ccc2c(c1)N(C1CCCC1)C(=O)c1ccccc1S2)c1ccc(F)cc1	/	23µM*	?	/	/
CCOC(=O)c1c(NC(=O)C(C)NCc2ccco2)sc2c1CCC(C)C2 (stereo unspecified)	-25%	?	21µM*	?	?
CSc1nc(C(=O)N2CCOc3ccc(CN4CCN(Cc5ccccn5)CC4)cc3C2)cs1	/	19%[9.04 µM]	-12%	/	/
C=C(c1cn(C(C)=O)c2ccccc12)c1cn(C(C)=O)c2ccccc12	12%	23µM*	?	2%	25
CCN(CC)C(=O)CSc1nc(-c2ccccc2)ccc1C#N	0%	-2%	0%	7%	6
Cc1cccc(NC(=O)CSc2nnc3ccc(-c4cccnc4)nn23)c1	6%	-23%	?	1%	-5
Cc1ccc(-c2nc(-c3cccs3)c(-c3cccs3)[nH]2)cc1	/	15µM*	12µM*	/	/
CCn1cc(C(=O)NC2CC(C)(C)Cc3c2cnn3-c2cccc(F)c2)cn1 (stereo unspecified)	2%	16µM*	21µM*	0%	7
COc1ccc(-c2noc(CCC(=O)NCc3cccnc3)n2)cc1	5%	?	-28%	0%	2
COc1ccc(Br)cc1S(=O)(=O)N1CCCc2ccccc21	-17%	-25%	?	-16%	0
COc1ccc(CCNC(=O)CSc2nnc(-c3ccc(C)cc3)c(-c3ccc(C)cc3)n2)cc1OC	/	?	16µM*	/	/
O=C(COc1ccccc1Cl)NCCCNC(=O)c1cnccn1	22%	-14%	-18%	7%	10
SMILES	HT1080-NT tox	TDP1 cell CPT	TDP1 cell noCPT	HT1080 IDH1KD tx	IL-1B inflam inh
C=CC[C@@H](CC(=O)N(CCO)Cc1ccccc1)C(=O)N[C@@H](C)COC(=O)[C@@H](CC=C)CC(=O)OC(C)(C)C	23%	?	?	1%	-11
O=C(NCc1ccccc1F)C1CCN(C(=O)NCc2ccccc2)CC1	1%	-11%	-5%	2%	-15
Cc1ccc(NC(=O)C2(c3ccccc3)CC2(Cl)Cl)cc1C (stereo unspecified)	-1%	?	16µM*	-2%	-10
O=C(C=C=Nc1ccccc1)C(=O)N=C=Cc1ccccc1	6.5µM*	1.8µM*	4.6µM*	3.7µM*	-101*
CCOC(=O)CN(c1sc(C)c(C)c1C(=O)OCC)S(=O)(=O)c1ccc(C)cc1	-11%	?	15µM*	-18%	-5
Cc1cc(NC(=O)CSc2nc(-c3cccs3)nc3ccccc23)no1	5.8µM*	2.3µM*	1.8µM*	5.2µM*	26
O=[N+]([O-])c1cccc(-c2ccc(C(=S)N3CCOCC3)o2)c1	-4%	-7%	?	-10%	-16
CCN(CC)S(=O)(=O)c1ccc2c(c1)c(=O)c(C(=O)NCCOC)cn2C	3%	-29%	1%	13%	-3
O=C(NCc1cccnc1)c1ccc(COc2ccc(Cl)cc2Cl)o1	-4%	?	?	-14%	44
O=C(Nc1nc2ccccc2n1CCOc1ccc(Cl)cc1)c1ccco1	-16%	26µM*	18µM*	-19%	75
COc1ccc(NC2CCCN(C(=O)C3=NN(C)C(=O)CC3)C2)cc1OC (stereo unspecified)	8%	-1%	24%	19%	12
Cc1ccccc1-c1cncnc1NCc1cccnc1	/	17%	-22%	/	/
COCC(=O)N1CCN(c2cccc(Cl)c2)CC1	4%	-23%	-12%	-2%	-15
COc1ccc(CCNC(=O)c2ccc(CSc3ccc(Cl)cc3)o2)cc1OC	?	13µM*	13µM*	?	/
COc1ccc(NC(=O)c2ccc(-c3nc(CSc4ccccc4)c(C)o3)cc2)cc1OC	/	?	-14%	/	/
COc1ccc(C(=O)N2CCC3(CCCN(c4ccc(-c5ccccc5)cc4)C3)CC2)cc1	/	-19%	?	/	/
Cc1ccc(C(C)C)c(OCCNCCc2ccccc2)c1	0%	?	23µM*	-5%	-91*
COC(=O)C(NC(=O)CSc1nc(N)cc(=O)[nH]1)c1ccccc1 (stereo unspecified)	15%	0%	12%	12%	19
Cc1sc2ncn(CCn3cnc4sc(C)c(C)c4c3=O)c(=O)c2c1C	-1%	?	21µM*	0%	-5
CSc1nc2ccccc2cc1/C=C(\C#N)c1ccccc1	?	?	?	18µM*	0
